Only some compounds are listed: those with a hit (about 4.6% of all), similar ones and a draw of the others.
AHR activator: AHR activators, primary screen, cell-based, luminescence, luciferase reporter, human. Aryl hydrocarbon receptor (Homo sapiens), P35869. AHR-responsive luciferase reporter cells. activation, % at 5 µM. hit rate 2.5% among 320,000. AID 2796, 2010; in the data active = activation above about 47%;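 note: 0% = vehicle wells and 100% = reference agonist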
FXN GAA850 act: FXN promoter activators, primary screen, cell-based, luciferase luminescence, HEK293 lucGAA850; HEK293 lucGAA850 FXN promoter luciferase reporter, 24 h; percent of 10 µM SAHA response; activation, % at 6 µM; hit rate 0.56% among 360,000; AID 540364, 2011;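 active = activation above the average of all compounds screened plus 3 SD, cutoff fixed separately per campaign, cut at about 7.5% in these data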;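 note: 0% = DMSO wells and 100% = 10 µM SAHA wells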
HSF1 inh: HSF1 inhibitors in luciferase reporter cells, primary screen, cell-based, NIH3T3, luminescence. hit rate 0.77% among 300,000. NIH3T3-HGL HSE-luciferase, MG132-induced, luminescence 8 h; active compounds read low. activity change, negative = inhibition, % at 7.5 µM (by protocol);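 active = more than half of replicate wells show activity change below -50%, luminescence cut by over half; inconclusive = some wells, but at most half, below -50%; inactive = no replicate well below -50%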;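 note: luciferase reports HSF-1 transcriptional activity via heat shock element; 0% = median of DMSO wells and -100% = zero luminescence signal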
HSF1 activator: HSF-1 activators, primary screen, NIH3T3-HGL cells, MG132 stress, luminescence, single point; NIH3T3-HGL HSF-1 luciferase reporter, 8 h; 100% = twice DMSO control signal; activation, % at 9 µM; hit rate 1.7% among 300,000; AID 504408, 2011;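 active = mean replicate activation of at least 50% with a set share of replicates each reaching 50%; inconclusive = only one of those two conditions met; inactive = mean below 50% and too few replicates reaching it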;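 note: 0% = median of the neutral control wells and 100% = twice that signal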
Numbers without * were called inactive; ? = inconclusive; . = no result given.

SMILES	AHR activator	FXN GAA850 act	HSF1 inh	HSF1 activator
CC(C)(C)[C@@H]1C=C(C(=O)O)[C@H](c2ccc(Cl)cc2)N1S(=O)(=O)c1ccccc1	-2	-1	.	.
COC(=O)c1cc2occc2n1Cc1nc(-c2ccc(Cl)cc2)oc1C	8	3	0	0
N#Cc1cc(O)c(-n2nnc3ccccc32)cc1C#N	7	0	3	-4
CC(C)(C)OC(=O)N1CCC(C(N)=O)CC1	0	2	5	-3
Cc1cc(C(=O)COc2cc(F)ccc2[N+](=O)[O-])c(C)n1C1CC1	76*	2	-4	11
COC(=O)c1ccc(NC(=O)C2CCN(S(C)(=O)=O)CC2)cc1	3	-3	3	-6
C=CCNC(=O)CSc1nnc(C(CC)N(C)C)n1C1CCCCC1 (stereo unspecified)	2	0	25	67*
Cc1cccc2sc(N(CCN(C)C)C(=O)/C=C/c3cccs3)nc12	23	-4	29	78*
COc1c(OC(C)=O)ccc(/C=C/c2ccc3cccc(OC)c3n2)c1[N+](=O)[O-]	23	5	0	20
C=CCN1C(=O)CS/C1=C(\C#N)S(=O)(=O)c1ccc(C)cc1	5	0	-1	12
CCOC(=O)/C(=C\c1ccc(OC(F)F)cc1)C1=Nn2c(nnc2-c2ccc(Cl)cc2)SC1	2	8.2*	-83*	-83
COC(=O)c1ccc(C2NC(=O)c3c(sc(C)c3C)N2)cc1 (stereo unspecified)	18	0	5	7
CCn1c(/C=N/Nc2ccc(C(=O)O)cc2)nc2ccccc21	9	6	-11	12
COC(=O)c1cccc(NS(=O)(=O)c2cccs2)c1C	0	3	0	3
CC(C)(C)c1ccccc1NC(=O)c1c(O)c2cccc3c2n(c1=O)CC3	16	.	24	31
CCOC(=O)c1c(NCC(C)C)c2ccccc2[nH]c1=O	3	-3	3	-5
CC(C)CC1NC(=O)N(Cc2cc(=O)n3ccsc3n2)C1=O (stereo unspecified)	-1	-2	.	.
CCOc1ccccc1-n1c(SCC(N)=O)nnc1-c1ccccc1	-1	2	-15	-29
CCOC(=O)c1n[nH]c2ccccc12	2	0	2	-5
O=C(Cn1cnc2ccccc21)N/N=C/c1ccc([N+](=O)[O-])cc1	49*	0	-16	5
Nc1nc2ccccc2n1/N=C/c1ccc2c(c1)OCO2	15	4	22	40
c1ccc2c(c1)ncn2-c1ccc(-c2ccnc(-c3ccncc3)n2)cc1	44	0	3	7
c1ccc(-c2noc(COc3ccc4c(c3)OCO4)n2)cc1	9	4	46	55*
CCCCC1(COC(=O)CCC(=O)O)C(=O)N(c2ccccc2)N(c2ccccc2)C1=O	-2	0	.	.
Cc1cc(C(=O)CSc2n[nH]c(N)n2)c(C)n1-c1cc(F)ccc1F	6	3	8	29
SMILES	AHR activator	FXN GAA850 act	HSF1 inh	HSF1 activator
c1ccc(-c2ccccn2)nc1	-2	2	1	-11
Cn1c(SCC(=O)NCc2ccccc2)nc2ccccc21	3	0	-73*	-79
O=c1oc2ccccc2nc1/C=C(\O)c1ccccc1	33	5	2	3
COc1ccc(Br)cc1CN1CCSCC1	-2	-1	-5	-7
OC(COc1ccc(Cl)cc1)CN1CCN(c2ccccn2)CC1 (stereo unspecified)	2	2	7	24
Cc1ccc(NC(=O)c2ccc(Cl)c(S(=O)(=O)NCc3ccco3)c2)c(O)c1	56*	1	.	.
O=C(N/N=C\c1ccc(Br)o1)C1COc2ccccc2O1 (stereo unspecified)	2	2	0	-6
O=C(Nc1cc(Cl)ccc1Oc1ccccc1)c1ccccc1F	65*	1	9	-15
O=C(Nc1nc2ccccc2[nH]1)c1cc(F)cc(F)c1	16	3	10	25
Clc1cc(Cl)c(OCc2nc(-c3ccccn3)no2)cc1Cl	10	6	69	110*
COC(=O)C(Cc1ccccc1)NC(=O)CCCC(=O)NCc1cccc(OC)c1 (stereo unspecified)	-1	1	-8	-3
NCC(c1ccc(Cl)cc1Cl)c1c[nH]c2ccccc12 (stereo unspecified)	65*	-1	9	-1
O=C(CN1c2ccccc2Sc2ccccc21)N/N=C/c1ccc(Cl)cc1	0	1	25	61*
CNc1ccccc(-c2ccc3cc4c(cc3n2)OCO4)c1=O	70*	1	14	9
O=C(Nc1ccc(Nc2ccccc2)cc1)c1cc([N+](=O)[O-])ccc1Cl	-5	-6	107	134*
CCOC(=O)c1sc(NC(=O)c2sccc2C)cc1C	-10	5	42	73*
CCOC(=O)N1CCN(C(=O)c2cccn3c(=O)c4cc(Br)ccc4nc23)CC1	58*	0	-4	-9
Cc1ccc(-c2ocnc2C(=O)Nc2nc(C)cs2)cc1	68*	4	2	-3
CC(=O)OC12CC3CC(C1)C(=NO)C(C3)C2	-1	0	-7	-20
Cn1c(=O)c2c(nc(Oc3cccc(Br)c3)n2C)n(C)c1=O	48*	1	-1	1
COc1ccc(-c2nn(CCC(=O)O)cc2/C=N/NC(N)=S)cc1	0	0	8	22
COc1ccc(NC(=O)c2oc3ccccc3c2C)c(OC)c1	58*	2	0	28
O=C(c1ccccc1)c1ccc2nc(-c3ccco3)c(-c3ccco3)nc2c1	1	5	19	89*
O=C(CSc1nnc(SCc2cccc3ccccc23)s1)N/N=C/c1c[nH]c2ccccc12	47*	5	-1	27
O=C(NNC(=O)c1ccc2c(=O)n3c(nc2c1)CCC3)c1ccc(F)cc1	60*	0	-4	9
SMILES	AHR activator	FXN GAA850 act	HSF1 inh	HSF1 activator
COc1ccc(OCc2cccc(C(=O)Nn3cc([N+](=O)[O-])cn3)c2)cc1	-12	0	-54*	-60
c1ccc2[nH]c(CSc3ncnc4c3oc3ccccc34)nc2c1	53*	5	10	11
COc1cc(/C=N/NC(=O)Cc2cccs2)c([N+](=O)[O-])cc1OC	49*	1	3	-3
Cc1cccc2sc(NS(=O)(=O)c3ccccc3)nc12	27	0	2	8
Cc1ccc(OCC(=O)NS(=O)(=O)c2ccc(Cl)cc2)cc1	0	-1	-4	-12
COc1ccc(Nc2nc(N(C)c3ccccc3)nc(N)c2[N+](=O)[O-])cc1	0	-1	-15	-11
